Compounds with a hit are over-represented: about 7.3% of the library has one in this group of screens.
Luc counter: Kinase-Glo luciferase inhibition (counter-screen); Q27757; Kinase-Glo luciferase, ATP luminescence, 8 min; Potency, µM (highest dose often 38.3 µM), inactives show at the highest dose activity change, negative = inhibition, hits mostly inhibitors; actives 0.28% (n = 200,000); AID 1379; also: % is scaled to controls: 0 for no effect and ±100 for the full control effect; nearly all actives have a fitted effect of over 60% in size
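Compounds were added to a substrate mix at pH 7.2 (50 mM imidazole, 10 uM ATP, within the enzyme's linear range), followed by Kinase-Glo detection reagent; luminescence was measured after 8 minutes at ambient temperature.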
Rab9 prom act: activators of Rab9 promoter. Huh7 Rab9 promoter-luciferase reporter, luminescence, 24 h. Potency, µM (highest dose often 9.22 µM), for inactives: top-dose activation, negative = inhibition, most hits filed as activators. actives 2.8% (n = 320,000). AID 485297; also: % of control where 0% means no effect; nearly all actives have a fitted effect of over 60% in size
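Luminescence from Amplite-detected luciferase (10 minutes, ambient) reports Rab9 promoter activation. Before that, stable Rab9-luciferase Huh7 cells (1500/well, reduced-serum OP-MEM I plus 10% FBS) were exposed to compound for 24 hours at 37C.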
NPC1 promoter act: NPC1 promoter activation. Huh7 NPC1 promoter luciferase reporter, 24 h. Potency, µM (highest dose often 9.22 µM), without a hit: top-dose activation, actives largely listed as activators. actives 2.4% (n = 320,000). AID 485313; also: % of control where 0% means no effect; nearly all actives have a fitted effect of over 60% in size
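NPC1 promoter–luciferase Huh7 cells; 24 h compound; luminescence.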
ELG1 genotoxic: induces genotoxicity in HEK293T cells with luciferase-tagged ELG1; HEK293T ELG1-luciferase reporter, luminescence, 16 h; Potency, µM (top dose mostly 46 µM), for the others: at the highest dose activity change, positive = activation, most hits filed as activators; actives 1.3% (n = 330,000); AID 504466; also: % of control where 0% means no effect; nearly all actives have a fitted effect of over 60% in size
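Luminescence read-out: rising ELG1-luciferase signal, reflecting elevated ELG1 protein under genetic stress, flags genotoxic compounds. Cells were treated for 16 hr at 37 °C before ONE-Glo detection.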
FLuc modulator: firefly luciferase modulation, counter-screen for miR-21 project; Potency, µM (titrated, usually from 57.5 µM), without a hit: top-dose activity change, negative = inhibition, most hits filed as inhibitors; actives 6.9% (n = 360,000); P08659; purified FLuc, Km substrates, luminescence inhibition;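 also: plate controls were vehicle for no effect and reference inhibitor for full effect; nearly all actives have a fitted effect of over 55% in size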
Target sequence (P08659 whole entry, looked up): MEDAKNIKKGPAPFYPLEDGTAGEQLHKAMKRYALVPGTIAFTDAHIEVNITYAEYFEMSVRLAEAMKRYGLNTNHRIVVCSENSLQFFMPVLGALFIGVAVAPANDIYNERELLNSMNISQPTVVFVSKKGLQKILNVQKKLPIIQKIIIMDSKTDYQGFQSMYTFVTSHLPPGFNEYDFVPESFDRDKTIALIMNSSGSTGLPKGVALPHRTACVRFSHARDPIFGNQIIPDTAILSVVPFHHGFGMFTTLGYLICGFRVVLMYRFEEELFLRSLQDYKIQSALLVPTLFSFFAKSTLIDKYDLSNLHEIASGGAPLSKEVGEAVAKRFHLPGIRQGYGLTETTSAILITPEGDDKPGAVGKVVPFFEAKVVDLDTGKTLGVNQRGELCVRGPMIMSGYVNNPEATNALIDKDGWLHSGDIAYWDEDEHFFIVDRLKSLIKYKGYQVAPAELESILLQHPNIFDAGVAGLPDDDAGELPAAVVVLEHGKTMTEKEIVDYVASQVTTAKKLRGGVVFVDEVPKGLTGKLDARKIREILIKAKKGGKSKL
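Biochemical qHTS of compounds, final roughly 60 µM downward over six points, against 10 nM purified firefly luciferase using Km concentrations of substrates (10 uM D-luciferin, 10 uM ATP) in Tris acetate pH 7.5 buffer; luminescence output.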
SMN2 splice enh: enhancers of SMN2 splice variant expression. HEK293 SMN2-luciferase splicing reporter, luminescence, 30-36 h. Potency, µM (titrated, usually from 46.1 µM), inactives show at the top dose activity change, positive = activation, actives largely listed as activators. actives 2.8% (n = 210,000). AID 1458; also: % of control where 0% means no effect; nearly all actives have a fitted effect of over 55% in size
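HEK293 cells carry an SMN2 […]–luciferase reporter in which exon 7 inclusion puts luciferase in frame. Cells were plated 10-12 h before compound addition, then incubated 30-36 h at 37C. ONE-Glo luminescence was read; sodium butyrate at 4.5 mM final served as control.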
Numbers without * were called inactive; [ ] = dose if it differs, or a comment. Calls follow the shape of the dose curve; as a rule, active = well fitted curve in the direction sought with a large enough effect; inconclusive = small, poorly fitted or top-dose-only effect, or another doubt; inactive = no such curve, though single readings can be large; an effect the other way counts as inactive or inconclusive. Potency is read from the fitted curve at half-maximal effect.

Screening O=C(NCCOCCn1c(=O)oc2ccccc21)Nc1ccc(F)cc1F returned FLuc modulator -0.8% and SMN2 splice enh -2.4%.
`Cc1cccc(/C=N/NC(=O)c2cc(Br)ccc2OCc2ccccc2)n1` gave Rab9 prom act 1.1%, NPC1 promoter act -4.7%, ELG1 genotoxic -2.8% and FLuc modulator 2.5%.
Cc1cccc(NC(=O)CSc2ncc3c(n2)-c2ccccc2N(Cc2ccc(F)cc2)S3(=O)=O)c1C was read as FLuc modulator 2.0%.
For COc1ccc2c(c1)c1c(c(=O)n(-c3ccc(F)c(Cl)c3)c(=O)n1Cc1ccccc1C)n2C the results were FLuc modulator -5.7%.
`O=c1c(O)c(-c2ccc(O)c(O)c2)oc2ccccc12` gave Luc counter -2.8%.
CN(C)C(=S)Nc1nc2ccccc2s1 was read as Luc counter -1.4%, Rab9 prom act inconclusive, NPC1 promoter act inconclusive, ELG1 genotoxic inconclusive and FLuc modulator 12µM*.
For COc1ccccc1OCCCn1c(C2CC(=O)N(c3ccccc3Cl)C2)nc2ccccc21 (configuration not stated) the results were FLuc modulator 16.9µM* and SMN2 splice enh 17.5%.
COc1ccc(CCNC(=O)c2c(C)oc3ncn(CC(C)C)c(=O)c23)c(OC)c1 was read as FLuc modulator -2.5%.
For Cc1cc(NC(=O)c2ccccc2F)ncc1NC(=O)c1cccs1 the results were Luc counter -26.8%, Rab9 prom act 28.6%, NPC1 promoter act 16.4%, ELG1 genotoxic 13.3%, FLuc modulator inconclusive and SMN2 splice enh inconclusive.
For c1cncc(-c2nc3ccccc3s2)c1 the results were Rab9 prom act inconclusive, NPC1 promoter act inconclusive, ELG1 genotoxic inconclusive and FLuc modulator 21.3µM*.
Screening Cc1nc2c(ccc3nc(NC(=O)C4CC4)sc32)s1 returned Luc counter -8.8%, Rab9 prom act -2.6%, NPC1 promoter act inconclusive, ELG1 genotoxic -5.6%, FLuc modulator 13.5µM* and SMN2 splice enh -50.8%.
For Nc1ccc2oc(CCc3ccccc3)nc2c1 the results were Luc counter -4.0%, Rab9 prom act 0.708µM*, NPC1 promoter act 2.51µM*, ELG1 genotoxic inconclusive, FLuc modulator 9.53µM* and SMN2 splice enh 17.8µM*.
`CCOC(=O)C1=C(Cc2ccc(OC)cc2)C(=O)c2ccccc2C1=O` gave Luc counter 14.1%, Rab9 prom act 0.9%, NPC1 promoter act -13.7%, ELG1 genotoxic 27.9%, FLuc modulator 10.7µM* and SMN2 splice enh -26.4%.
For Cc1ccc(C(=O)COC(=O)c2cccc(NC(=O)c3ccc(Cl)cc3Cl)c2)cc1 the results were FLuc modulator 0.849µM* and SMN2 splice enh inconclusive.
`CCOc1cc(OCC)cc(C(=O)Nc2cccc(-c3nc4ccccc4[nH]3)c2)c1` gave FLuc modulator -0.6% and SMN2 splice enh -47.7%.
Cc1c(-c2ccc(Cl)cc2)c(=O)oc2c(CN3CCN(C)CC3)c(O)ccc12 was read as FLuc modulator 3.6%.
Screening Cc1nc2nc(NCc3ccc(Cl)cc3)[nH]n2c(=O)c1Cc1ccccc1 returned FLuc modulator inconclusive and SMN2 splice enh 7.2%.
CC(C)c1ccc2oc(-c3cc(N)ccc3O)nc2c1 was read as Luc counter -11.1%, Rab9 prom act inconclusive, NPC1 promoter act 0.891µM*, ELG1 genotoxic inconclusive, FLuc modulator 0.151µM* and SMN2 splice enh 24.5%.
Cc1c2ccccc2nc2c(F)c(NCCO)c(F)c(F)c12 was read as Luc counter -3.8%, Rab9 prom act 22.2%, NPC1 promoter act 3.4%, ELG1 genotoxic inconclusive, FLuc modulator 21.3µM* and SMN2 splice enh 24.6%.
`O=C(Nc1ccc(O)cc1)c1cc2ccccc2c(=O)s1` gave Luc counter -1.8%, Rab9 prom act inconclusive, NPC1 promoter act 3.98µM*, ELG1 genotoxic 2.7% and FLuc modulator inconclusive.
Screening Oc1ccc(/C=N/NC(=S)Nc2cccnc2)c(O)c1O returned Rab9 prom act -3.4%, NPC1 promoter act -3.0%, ELG1 genotoxic -17.2% and FLuc modulator 19µM*.
Fc1ccc2c(c1)-c1nc(-c3ccccc3)cc(-c3ccccc3)c1CO2 was read as FLuc modulator 1.3% and SMN2 splice enh 1.4%.
Screening CS(=O)(=O)c1ccc(C(=O)Nc2ccc(-c3nc4ccccc4[nH]3)cc2)cc1 returned Rab9 prom act 2.51µM*, NPC1 promoter act inconclusive, ELG1 genotoxic 10.0% and FLuc modulator 2.2%.
Screening O=C(Nc1cccc(NC(=O)c2cccnc2)c1)c1cccnc1 returned Luc counter -1.7%, Rab9 prom act 1.9%, NPC1 promoter act 3.1%, ELG1 genotoxic -12.8%, FLuc modulator -9.4% and SMN2 splice enh -15.6%.
COc1ccc(C2=C(N)c3ccccc3C2=O)cc1 was read as Luc counter inconclusive, Rab9 prom act 4.47µM*, NPC1 promoter act 4.47µM*, ELG1 genotoxic 12.6µM*, FLuc modulator 10.7µM* and SMN2 splice enh inconclusive.
`O=C1CC(c2ccc3c(c2)OCCO3)Oc2ccccc21` (configuration not stated) gave Rab9 prom act 2.82µM*, NPC1 promoter act 3.16µM*, ELG1 genotoxic inconclusive and FLuc modulator 21.3µM*.
For COCCN(CCOC)c1nc(C)nc2c1nc(-c1ccccc1)n2CCN(C)C the results were Luc counter -4.2% and SMN2 splice enh -6.3%.
`Cc1cccnc1NC(=O)Nc1ccc(F)cc1` gave Luc counter -7.9%, Rab9 prom act inconclusive, NPC1 promoter act inconclusive, ELG1 genotoxic inconclusive, FLuc modulator inconclusive and SMN2 splice enh 17.2%.
For CCc1ccc(CNc2ccc3c(c2)ncn3C(C)(C)C)cc1 the results were Rab9 prom act 3.98µM*, NPC1 promoter act 3.16µM*, ELG1 genotoxic inconclusive, FLuc modulator 6.01µM* and SMN2 splice enh 15.8µM*.
`Cc1ccc(NC(=O)CCNC(=O)Cn2ccc3ccccc3c2=O)cc1F` gave Rab9 prom act inconclusive, NPC1 promoter act 29.1%, ELG1 genotoxic inconclusive and FLuc modulator 16.9µM*.
For CC(C)c1nn2c(=O)cc(COC(=O)c3ccccc3Cl)nc2s1 the results were FLuc modulator 16.9µM*.
For COc1cccc(C(=O)Nc2ccc(N(C)C)cc2)c1OC the results were Luc counter -7.0%, Rab9 prom act 1.41µM*, NPC1 promoter act 2.82µM*, ELG1 genotoxic inconclusive, FLuc modulator 5.36µM* and SMN2 splice enh 11.2µM*.
